Hits are enriched below; roughly 1.6% of the tested compounds scored in any of these assays.
PERK inh: human PERK inhibition, primary cell-based screen | Q9NZJ5 | CHO PERK-DD fusion, SEAP luminescence translation reporter | inhibition, % at 5.6 µM | 0.17% of 220,000 active | AID 1416;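 active = inhibition above the mean inhibition of all tested compounds plus 3 SD, set separately per screening campaign, cut at about 2.9% in these data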;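 also: PERK kinase domain activated by AP20187 dimerizer at 100 nM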
MLLE-PAM2 inh: blocks PAM2 peptide binding to the PABP1 MLLE domain; P11940; GST-MLLE / FITC-PAM2 fluorescence polarization; inhibition, % at 20 µM; 0.36% of 360,000 active; AID 588489; in the data active = inhibition above about 35%, passing the limit was not always enough
eIF4H FP inh: inhibitors of RNA binding by human eIF4H; eIF4H fluorescence polarization binding assay; inhibition, % at 35 µM; 0.94% of 290,000 active; AID 2012;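 also: calls also rest on retests at 20 µM and on dose response follow-up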
PABP polyA inh: blocks human PABP binding to poly(A) RNA; P11940; fluorescence polarization; inhibition, % at 35 µM; 1% of 290,000 active; AID 2014;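 also: calls also rest on retests at 20 µM and on dose response follow-up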
eIF4E 4G PPI: blocks eIF4E binding to eIF4G | P63073+Q04637 | TR-FRET eIF4E-eIF4GI(517-606) binding, 2 h | inhibition, % at 21.7 µM | 0.37% of 220,000 active;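 active = inhibition above about 30%, limit read from the data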
Hits are given with their value; . = inactive; ? = inconclusive; / = no result shown; [ ] = dose if it differs, or a comment. Unless noted, no rule for the calls is given here.

SMILES | PERK inh | MLLE-PAM2 inh | eIF4H FP inh | PABP polyA inh | eIF4E 4G PPI
Cc1cccc(OCC(=O)N/N=C/C=C/c2ccco2)c1 | . | . | 81.3 | . | .
O=C(CCCc1ccccc1)Nc1ccccc1C(F)(F)F | / | . | . | . | /
COc1ccc(NC(=O)N(C)C[C@H]2OCCCC[C@H](C)Oc3ccc(NC(=O)Nc4ccc5c(c4)OCO5)cc3C(=O)N([C@@H](C)CO)C[C@@H]2C)cc1 | / | . | / | / | /
O=C1N/C(=C/c2cccn2-c2ccc(F)cc2)C(=O)N1Cc1ccccc1F | . | . | . | . | .
O=C(OCc1c(-c2ccccc2)ncc2ccccc12)c1cccs1 | / | . | / | / | /
Cc1ccc2nc3c(cc(C(=O)NCc4ccco4)c(=N)n3Cc3ccco3)c(=O)n2c1 | . | . | ? | ? | .
CC1(C2CCCC2)NC(=O)NC1=O (stereo not drawn) | / | . | / | / | /
Cc1cc(Cl)ccc1N=c1ssnc1Cl | . | . | . | . | 48
C=CCn1c(SCC#N)nnc1-c1ccc2ncccc2c1 | . | . | . | . | 97.6
CC(C)Nc1ncnc2c1ncn2[C@H]1CN(CCN2CCOCC2)C[C@@H](CO)O1 | / | . | / | / | /
CCOC(=O)c1c(N)sc(N)c1C(=O)OCC | . | . | . | . | .
O=C(Cn1c2[n+](c3ccc(C(F)(F)F)cc31)CCCCC2)Nc1ccccc1 | . | . | . | . | 34[fluorescence artefact?]
CN(C)c1ccc(CNC(=O)C2(C)Cc3c(-c4cccc(C(N)=O)c4)ccnc3O2)cc1 (stereo not drawn) | / | . | / | / | /
COc1ccc(C(=O)N/C(=C/c2ccco2)C(=O)N2CCCCCC2)cc1 | / | . | . | 20.4 | /
O=C(NN1C(=O)/C(=C/c2ccc(O)cc2)SC1=S)c1ccccc1O | / | . | . | 53.3 | /
Cc1ccc(C(=O)CNc2cccc([N+](=O)[O-])c2)cc1 | . | 41 | . | . | .
CC(=O)c1ccc2c(c1)N(CCCN(C)C)c1ccccc1S2 | / | 50 | / | / | /
COc1ccc([C@H]2CC(=O)C=C(c3c(C)cc(C)cc3C)C2)cc1 | / | . | / | / | /
CCCNc1nc2ccccc2c(=O)[nH]1 | . | . | . | . | .
Cn1c(=O)oc2cc(S(=O)(=O)Nc3ccc4c(c3)OCCO4)ccc21 | . | . | 75 | 87 | .
CC(C)CCC(C)NC(=O)CN1C(=O)NC(C)(c2ccc3ccccc3c2)C1=O (stereo not drawn) | / | . | . | . | /
Cn1cnc2c(cnn2C)c1=O | / | . | / | / | /
COc1ccc2cc(C(=O)N3CCC(Cc4ccccc4)CC3)[nH]c2c1 | / | . | . | . | /
O=C(N/N=C/c1ccccn1)c1ccc(Cl)c(Cl)c1 | / | . | . | . | /
CN1CCN(NC(=S)NC2CCCCC2)CC1 | . | . | 87 | 0.9 | .
SMILES | PERK inh | MLLE-PAM2 inh | eIF4H FP inh | PABP polyA inh | eIF4E 4G PPI
COc1cc(/C=N/NC(=O)CSc2cc(C)c(Br)cc2C)ccc1O | . | . | . | . | .
Cc1ccc(S(=O)(=O)Nc2nc(C)c(NC(=O)OCCCl)s2)cc1 | . | . | . | . | .
CCOC(=O)c1sc(=S)n(C)c1NC(=O)c1ccc(OC)cc1 | . | . | . | . | .
NS(=O)(=O)c1ccc(NC(=O)c2ccc(-c3ccccc3)cc2)cc1 | . | . | . | . | .
CCOC(=O)[C@@H]1[C@H]2COc3ccccc3[C@@H]2N2C(=O)N(c3ccc(Cl)cc3)C(=O)[C@]12C | / | . | . | . | /
CC(=O)c1ccc(NC(=S)NCCc2ccc(S(N)(=O)=O)cc2)cc1 | . | 40 | . | . | .
O=C(COC(=O)c1ccccc1)NCc1ccco1 | . | . | 76 | 20 | .
Cc1cccc(C)c1OCC(=O)N/N=C/C=C/c1ccco1 | . | . | . | . | .
O=c1c2c3c(sc2nc(NCCOCCO)n1Cc1ccco1)CCCCC3 | . | . | 100 | 89 | .
CCCc1n(CC(O)COC2CCCCC2)c2ccccc2[n+]1C (stereo not drawn) | . | . | . | 72 | .
Cc1cc2c(c(=O)n1Cc1ccco1)C(c1cccnc1)C(C#N)=C(N)O2 (stereo not drawn) | . | . | 124 | 123 | .
COc1ccccc1NCCC(=O)OCC(=O)NCc1ccco1 | . | . | 96 | 45 | .
CCn1c(C)[n+](CC)c2ccc(C(=O)N(C)c3ccccc3)cc21 | . | . | . | 62.1 | .
O=C1c2nc3cc(-c4ccco4)[nH]n3c(=O)c2CN1Cc1ccccc1 | . | . | 84.7 | 85.3 | .
N#CC1=C2SCN(c3ccccc3)CN2C(=O)CC1c1cccs1 (stereo not drawn) | . | . | 23.0 | 75.6 | .
CCCCN(C(=O)c1cccc(S(=O)(=O)N2CCN(C)CC2)c1)c1c(N)n(CCCC)c(=O)[nH]c1=O | / | . | / | / | /

From PubChem BioAssay
